SENP8 block-1: blocks the human protease SENP8. hit rate 1.2% among 330,000. purified SENP8, Z-RLRGG-aminoluciferin cleavage, luminescence. Q96LD8. inhibition, % at 10 µM; in the data active means inhibition above about 50%
SENP8 block-2: blocks human SENP8 cleavage of Nedd8 substrate | Q96LD8 | recombinant SENP8, Nedd8 substrate fluorescence | inhibition, % at 20 µM | hit rate 0.64% among 360,000 | AID 602440; in the data active means inhibition mostly above about 40%, no sharp cut-off; inactive means mostly below about 27%
SENP7 block: blocks the human protease SENP7. AID 434973. hit rate 1.5% among 330,000. inhibition, % at 5 µM. Q9BQF6. recombinant SENP7, Z-RLRGG-aminoluciferin luminescence, 40 min;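 active means inhibition above about 50% at the single test dose, limit read from the data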;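 further: plate controls were DMSO with enzyme for no effect and no enzyme buffer wells for full effect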
Target sequence (Q9BQF6 706-1050 limits assumed): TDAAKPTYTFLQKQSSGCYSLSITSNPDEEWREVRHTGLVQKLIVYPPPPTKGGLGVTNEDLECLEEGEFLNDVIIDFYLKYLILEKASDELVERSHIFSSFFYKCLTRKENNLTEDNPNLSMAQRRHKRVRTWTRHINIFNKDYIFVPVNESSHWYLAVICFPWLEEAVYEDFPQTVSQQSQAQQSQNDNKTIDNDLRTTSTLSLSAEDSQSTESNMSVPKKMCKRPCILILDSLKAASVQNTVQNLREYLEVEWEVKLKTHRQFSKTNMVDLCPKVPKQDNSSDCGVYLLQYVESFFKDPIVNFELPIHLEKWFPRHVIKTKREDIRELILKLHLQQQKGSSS
SENP6 inh: SENP6 protease inhibition | hit rate 1.8% among 330,000 | inhibition, % at 10 µM | Recombinant SENP6 catalytic domain, aminoluciferin luminescence | Q9GZR1;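 active means inhibition above about 50% at the single tested dose, limit read from the data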;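 further: plate controls were DMSO wells with enzyme for no effect and DMSO wells lacking enzyme for full effect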
Platelet DG rel: modulates dense granule release in human platelets; human platelet-rich plasma, SFLLRN dense granule ATP release, luminescence; inhibition, %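 (compounds screened at 7.5 µM in platelet-rich plasma)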; hit rate 0.22% among 300,000;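 active means mean replicate score, as percent of positive control, at or above 50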
SENP8 confirm: human SENP8 inhibition, confirmed | shares compounds with SENP7 block | Recombinant SENP8, Z-RLRGG-aminoluciferin luminescence, 60 min | inhibition, % at 12.5 µM | hit rate 40% among 6,200;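 active means mean inhibition across replicates above about 50%, limit read from the data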
SENP6 confirm: human SENP6 inhibition, confirmed. shares compounds with SENP7 block. inhibition, % at 12.5 µM. AID 488915. hit rate 58% among 6,200. recombinant SENP6, Z-RLRGG-aminoluciferin luminescence
SENP7 confirm: confirmation of human SENP7 protease inhibitors. shares compounds with SENP7 block. recombinant SENP7, Z-RLRGG-aminoluciferin luminescence, 40 min. inhibition, % at 12.5 µM. hit rate 69% among 6,200. AID 488917
Casp3 select: inhibits human caspase-3 in SENP selectivity test | shares compounds with SENP7 block | purified caspase-3, Z-DEVD-aminoluciferin luminescence, 60 min | inhibition, % at 12.5 µM | hit rate 60% among 6,200 | AID 488918;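 active means mean inhibition above about 50%, limit read from the data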;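 further: plate controls were enzyme with DMSO for no effect and wells without caspase-3 for full effect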
Target sequence (P42574 28-227 limits assumed): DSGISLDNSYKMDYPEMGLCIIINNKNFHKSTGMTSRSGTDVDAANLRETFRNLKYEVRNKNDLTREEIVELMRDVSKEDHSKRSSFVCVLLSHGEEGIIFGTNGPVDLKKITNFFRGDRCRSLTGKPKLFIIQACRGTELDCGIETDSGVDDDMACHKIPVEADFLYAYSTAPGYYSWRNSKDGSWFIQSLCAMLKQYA
Luc interf: interferes with luciferase luminescence in SENP counter-screen. shares compounds with SENP7 block. Pre-incubated SENP8/Z-RLRGG-aminoluciferin, luciferase luminescence interference. inhibition, % at 12.5 µM. hit rate 39% among 6,200. AID 488919;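 active means mean inhibition above about 50% when retested at one dose, limit read from the data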;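 further: plate controls were DMSO wells with completed reaction for no effect and substrate without enzyme for full effect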
* hit, by the source's call; i = inactive; · = not tested or not shown. Most compounds without a hit are left out; they make up all but 2.4% or so of the library.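 How the source made its calls, unless noted: active means mean inhibition above about 50% in the one-dose retest (limit read from the data); inactive means the rest.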

SMILES | SENP8 block-1 | SENP8 block-2 | SENP7 block | SENP6 inh | Platelet DG rel | SENP8 confirm | SENP6 confirm | SENP7 confirm | Casp3 select | Luc interf
CCOc1ccc(NC(=O)N2CCC(c3nc4ccccc4[nH]3)CC2)cc1 | 3.3 | 9.9 | 2.7 | -13.1 | 1.4 | · | · | · | · | ·
COc1ccc(NC(=O)c2ccc3c(c2)OCO3)cc1 | 62.1* | 13.1 | 60.0* | 68.1* | -0.3 | 62.8* | 60.9* | 86.9* | 87.6* | 71.5*
COc1ccccc1NC(=O)NCCN1CCN(c2cccc(Cl)c2)CC1 | 2.7 | 10.6 | 5.4 | -18.9 | -10.1 | · | · | · | · | ·
COCCCNC(=O)c1ccc2sc(C3=C[C@@H](O)[C@@H](O)[C@@H](CO)O3)nc2c1 | · | -2.1 | · | · | · | · | · | · | · | ·
CC(=O)c1ccc(NC(=O)CCCN2C(=O)C(c3ccccc3)Oc3cccnc32)cc1 (configuration not stated) | -2.4 | 6.1 | 0.8 | 9.2 | 14.1 | · | · | · | · | ·
CSC1=N/C(=C\c2ccc(F)cc2)C(=O)S1 | -9.1 | -8.5 | 4.1 | -26.3 | -0.9 | · | · | · | · | ·
O=C(Nc1ccc(N2CCCCC2)cc1)c1cncc(Br)c1 | 29.7 | 21.7 | 52.4* | -35.8 | 18.5 | 48.1 | 37.9 | 62.1* | 67.6* | 7.8
COc1ccc(-n2nc3cc(N)c(Br)cc3n2)cc1 | 74.3* | -357.9 | 67.4* | 84.5* | 0.6 | 25.5 | 67.4* | 88.9* | 36.0 | 8.4
COc1ccc(NC(=S)Nc2ccc3nc(C)c(C)nc3c2)cc1 | -1.0 | -114.8 | -0.3 | -11.1 | 10.8 | · | · | · | · | ·
O=C(Nc1ccc([N+](=O)[O-])cc1)c1ccc(S(=O)(=O)N2CCCC2)cc1 | -3.0 | 7.6 | -10.6 | 4.3 | 0.1 | · | · | · | · | ·
CCOc1ccc(-c2ccc(SC)nn2)cc1 | 93.0* | 5.3 | 97.3* | 98.1* | 94.8* | 92.6* | 98.0* | 101.5* | 97.6* | 36.3
O=C(Nc1ccc2ccccc2c1)c1cccc([N+](=O)[O-])c1 | -4.5 | 20.1 | 19.4 | -17.1 | 13.0 | · | · | · | · | ·
CCc1ccc(C2=NN(S(C)(=O)=O)C(c3cccs3)C2)cc1 (configuration not stated) | 83.3* | -50.8 | 92.2* | 95.6* | 3.0 | 89.8* | 90.2* | 98.9* | 89.6* | 85.5*
O=C(/C=C/Nc1ccccc1F)c1cccs1 | 96.2* | -78.9 | 100.0* | 95.8* | 48.5 | 97.2* | 99.8* | 102.8* | 97.5* | 96.6*
Cc1cc(C)c(NC(=O)c2ccc3c(c2)CCN3S(C)(=O)=O)c(C)c1 | -2.7 | 12.2 | 1.5 | 1.6 | -1.1 | · | · | · | · | ·
Oc1ccc(Cl)cc1N=Nc1ccccc1 | 42.7 | 3.6 | 67.4* | 73.3* | 1.7 | -6.4 | 27.3 | 80.4* | 23.3 | 6.7
Cc1cccc(/C=N\NC(=O)c2ccc(Cl)cc2)c1O | 11.8 | 1.7 | 73.5* | 36.9 | 1.2 | 7.4 | 19.4 | 29.2 | 59.6* | 5.4
N/C(=N\OC(=O)c1ccc2c(c1)OCO2)c1ccncc1 | 43.1 | 10.5 | 60.5* | 68.1* | 20.3 | 53.0* | 48.1 | 76.0* | 82.3* | 59.5*
CCCCn1c(NC(=O)c2ccc(Br)o2)c(S(=O)(=O)c2ccccc2)c2nc3ccccc3nc21 | 86.5* | -286.5 | 49.1 | 86.5* | -1.8 | -3.4 | 40.5 | 12.5 | -5.2 | -4.5
Oc1ccc(/C=N/Nc2cc(N3CCOCC3)nc(N3CCOCC3)n2)cc1 | 4.7 | -12.0 | 60.1* | 18.6 | 12.0 | 13.3 | 32.9 | 4.4 | 0.5 | 2.8
COc1ccc(C(=O)c2coc3ccc(O)cc23)cc1 | 80.3* | 17.9 | 87.2* | 85.3* | 4.7 | 79.5* | 80.3* | 97.8* | 78.0* | 60.9*
CCOc1ccc(-c2nc3ccccc3c(=O)o2)cc1 | 21.6 | -183.6 | 72.7* | 7.3 | 12.3 | 28.0 | 36.2 | 46.2 | 34.0 | 37.5
Cc1ccc(NC(=S)Nc2cccc3cnccc23)cc1C | 54.4* | -211.8 | 15.3 | 64.7* | 2.7 | 11.8 | 20.2 | 8.5 | -0.5 | -1.4
COc1ccc(OC)c(S(=O)(=O)CC(O)COc2ccccc2Cl)c1 (configuration not stated) | -12.6 | -3.5 | -11.0 | -8.6 | -6.1 | · | · | · | · | ·
CCCNC(=O)C[C@H]1C[C@H]2c3cc(NC(=O)Nc4ccc(F)cc4)ccc3O[C@H]2[C@@H](CO)O1 | · | -3.1 | · | · | · | · | · | · | · | ·
SMILES | SENP8 block-1 | SENP8 block-2 | SENP7 block | SENP6 inh | Platelet DG rel | SENP8 confirm | SENP6 confirm | SENP7 confirm | Casp3 select | Luc interf
CC(OC(=O)c1ccc([N+](=O)[O-])s1)C(=O)Nc1ncc(Cl)cc1Cl (configuration not stated) | 61.6* | 19.3 | 24.6 | 60.0* | -35.5 | 14.0 | 22.6 | 4.6 | -5.7 | -5.3
COc1ccc2cc(-c3ccon3)ccc2c1 | -3.5 | -76.0 | 7.5 | 13.1 | 3.0 | · | · | · | · | ·
CC1=NN(C(N)=S)C(=O)C1N=Nc1ccc(Br)cc1 (configuration not stated) | 92.2* | 35.7 | 74.1* | 96.3* | -7.8 | 25.9 | 40.4 | 27.4 | 40.0 | 23.3
NCCNc1cc(N2CCCC2)ccc1[N+](=O)[O-] | 0.8 | 20.5 | 77.4* | -11.8 | -0.4 | -29.4 | -14.5 | -4.7 | -5.8 | -7.2
c1ccc(-c2nc(-c3ccncc3)no2)cc1 | 57.7* | 18.4 | 80.1* | 81.8* | 8.2 | -29.5 | -0.8 | 49.5 | 32.0 | -2.4
COc1ccccc1-c1c(C#N)c(N)nc2c1CCc1ccccc1-2 | 77.6* | -393.8 | 78.0* | 96.3* | -7.6 | 7.3 | 8.0 | 12.3 | 3.3 | 2.8
COc1ccc(-n2c(C)cc(/C=C3\C(=N)N4N=C(CC(=O)N5CCOCC5)SC4=NC3=O)c2C)cc1 | -9.4 | -63.2 | -7.9 | 10.8 | -3.4 | · | · | · | · | ·
COc1cccc(C(C(=O)NC2CCCC2)N2CCN(c3cc(C)ccc3C)CC2)c1OC (configuration not stated) | · | 12.9 | · | · | · | · | · | · | · | ·
COc1ccccc1C(=O)Nc1sc(C(=O)N2CCCC2)c(C)c1C#N | 3.8 | -9.9 | -0.8 | -5.2 | -5.5 | · | · | · | · | ·
Cc1cc(C)n(-c2ccc(C(=O)Nc3cccnc3)cc2)n1 | -3.2 | 21.1 | 2.0 | -25.3 | 4.2 | · | · | · | · | ·
Cc1ccsc1C(=O)OCC(=O)NCc1ccc(Cl)cc1 | -3.1 | 15.4 | -4.2 | -6.3 | · | · | · | · | · | ·
COc1ccc(Cn2c(/C=C/c3ccccc3)nc3ccccc32)cc1 | 80.9* | -300.0 | 88.5* | 89.5* | 4.6 | 90.3* | 91.3* | 98.9* | 71.2* | 33.6
COc1ccc2oc(C(=O)Nc3nccs3)c(C)c2c1 | -5.2 | -145.4 | 83.3* | 30.1 | -18.5 | 14.9 | 33.8 | 38.7 | 41.1 | 19.6

Assay outcomes as filed in PubChem BioAssay.
